PubChem BioAssay (EPA / NIEHS)
Values joined by “and” are separate entries in the source; they are usually repeats but may differ in a detail not shown here. Identical values can stand only once. Inconclusive results are not listed. Active and inactive are the calls of the source. Rule for the calls: active = hit-call score of the fitted dose curve at least 0.9, where 1 is the maximum; inconclusive = response in the unintended direction; inactive = score below 0.9.

Molecular target: rat Gamma-Aminobutyric Acid Type A Receptor, Non-Selective (GABAR-NonSelective), Gabra1 (gene 29705) (UniProt P62813)
Assay: NVS_LGIC_rGABAR_NonSelective: NovaScreen (NVS) Ligand-Gated Ion Channel Assay for rat Gamma-Aminobutyric Acid Type A Receptor, Non-Selective (GABAR-NonSelective) (AID 2283326)
Protocol: NVS_LGIC_rGABAR_NonSelective is a biochemical, single-readout assay that uses extracted gene-proteins from Rat whole brain in a tissue-based cell-free assay. Measurements were taken 1 hour after chemical dosing in a 48-well plate.NVS_LGIC_rGABAR_NonSelective is one of one assay component(s) measured or calculated from the NVS_LGIC_rGABAR_NonSelective assay. It is designed to make measurements of radioligand binding, a form of binding reporter, as detected with scintillation counting signals by Filter-based radiodetection technology.Data from the assay component NVS_LGIC_rGABAR_NonSelective was analyzed into 1 assay endpoint. This assay endpoint, NVS_LGIC_rGABAR_NonSelective, was analyzed in the positive analysis fitting direction relative to DMSO as the negative control and baseline of activity. Using a type of binding reporter, loss-of-signal activity can be used to understand changes in the binding as they relate to the gene Gabra1. Furthermore, this assay endpoint can be referred to as a primary readout, because the performed assay has only produced 1 assay endpoint. To generalize the intended target to other relatable targets, this assay endpoint is annotated to the ion channel intended target family, where the subfamily is ligand-gated ion channel.
Binding assays used specific radioligands (tritiated, iodinated) with non-radioactive competitive displacement ligands in agonist or antagonist protocols (as indicated) and various reference compounds and inhibitors to titrate specific binding to receptors and transporters. Most enzyme assays (CYPs, kinases, phosphatases, proteases, HDACs) used recombinant protein and specific substrates (fluorescence mostly, some colorimetric and radioactive) and inhibitors, followed by a biochemical separation of substrate and product. All assays for the biochemical HTS were initially run in duplicate at a single concentration (10 uM for CYP450 assays and 25 uM for all others). […]

Chain of rat Gamma-Aminobutyric Acid Type A Receptor, Non-Selective (GABAR-NonSelective), Gabra1 (gene 29705) (P62813 whole entry, looked up): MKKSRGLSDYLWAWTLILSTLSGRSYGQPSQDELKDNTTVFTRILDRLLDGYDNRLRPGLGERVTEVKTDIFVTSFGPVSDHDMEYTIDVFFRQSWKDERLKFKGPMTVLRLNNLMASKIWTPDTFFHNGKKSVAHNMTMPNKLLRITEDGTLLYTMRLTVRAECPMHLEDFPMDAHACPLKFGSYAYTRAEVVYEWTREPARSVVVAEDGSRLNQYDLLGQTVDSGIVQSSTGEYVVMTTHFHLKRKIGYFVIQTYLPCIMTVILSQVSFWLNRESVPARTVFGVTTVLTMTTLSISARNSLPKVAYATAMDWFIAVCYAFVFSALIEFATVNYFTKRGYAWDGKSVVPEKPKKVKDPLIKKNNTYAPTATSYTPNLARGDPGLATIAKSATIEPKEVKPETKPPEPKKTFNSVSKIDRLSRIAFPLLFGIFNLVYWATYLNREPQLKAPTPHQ

SMILES	AC50	outcome
c1cc2c3c(cccc3c1)CC2	1.7 µM (active)	–
CCC1(c2ccccc2)C(=O)N=C(O)NC1=O (stereo not given)	–	inactive
CCOS(=O)(=O)OCC	–	inactive

Molecular target: rat Thyrotropin Releasing Hormone Receptor (TRH), Trhr (gene 25570) (UniProt Q01717)
Assay: NVS_GPCR_rTRH: NovaScreen (NVS) G Protein-Coupled Receptor Assay for rat Thyrotropin Releasing Hormone Receptor (TRH) (AID 2283329);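 note: hit means lower bound tracer signal versus DMSO baseline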
Procedure, shortened: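 Competitive radioligand binding on rat forebrain membrane preparations, with filtration and scintillation readout after 4 h. Primary testing in duplicate at 25 uM; actives confirmed in concentration-response. DMSO defined baseline.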

Chain of rat Thyrotropin Releasing Hormone Receptor (TRH), Trhr (gene 25570) (Q01717 whole entry, looked up): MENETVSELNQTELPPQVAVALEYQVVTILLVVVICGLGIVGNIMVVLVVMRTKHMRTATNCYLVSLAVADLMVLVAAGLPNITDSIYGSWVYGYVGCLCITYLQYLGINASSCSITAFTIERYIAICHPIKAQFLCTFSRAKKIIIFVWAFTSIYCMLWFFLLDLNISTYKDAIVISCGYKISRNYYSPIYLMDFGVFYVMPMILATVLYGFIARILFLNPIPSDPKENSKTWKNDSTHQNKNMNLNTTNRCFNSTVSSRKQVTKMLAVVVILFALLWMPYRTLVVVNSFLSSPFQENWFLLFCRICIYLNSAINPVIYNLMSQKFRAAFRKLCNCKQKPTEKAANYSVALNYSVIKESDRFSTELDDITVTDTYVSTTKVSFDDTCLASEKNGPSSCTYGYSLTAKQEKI

SMILES	outcome
CCCCC(CC)COP(=O)(Oc1ccccc1)Oc1ccccc1 (stereo not given)	inactive
FC(F)(F)c1ccc(Cl)cc1	inactive
O=C(CBr)OCc1ccccc1	inactive
c1ccc2c(c1)sc1ccccc12	inactive
O=S1(=O)OCC2C(CO1)C1(Cl)C(Cl)=C(Cl)C2(Cl)C1(Cl)Cl (stereo not given)	inactive
COC(N)=O	inactive
CCCCCCCc1ccc(O)cc1	inactive
CC(C)(C)N(NC(=O)c1ccc(Cl)cc1)C(=O)c1ccccc1	inactive

Molecular target: human Peripheral-type Benzodiazepine Receptor (PBR), TSPO (gene 706) (UniProt P30536)
Assay: NVS_MP_hPBR: NovaScreen (NVS) Membrane Protein Assay for human Peripheral-type Benzodiazepine Receptor (PBR) (AID 2283331);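 note: hits reduce radioligand binding relative to DMSO baseline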
Procedure, shortened: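 Scintillation counts of filter-bound radioligand served as read-out after 1 h chemical dosing of human colonic membrane preparations. Activity was scored as signal loss against DMSO; initial duplicates at 25 uM, confirmatory concentration series afterward.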

Chain of human Peripheral-type Benzodiazepine Receptor (PBR), TSPO (gene 706) (P30536 whole entry, looked up): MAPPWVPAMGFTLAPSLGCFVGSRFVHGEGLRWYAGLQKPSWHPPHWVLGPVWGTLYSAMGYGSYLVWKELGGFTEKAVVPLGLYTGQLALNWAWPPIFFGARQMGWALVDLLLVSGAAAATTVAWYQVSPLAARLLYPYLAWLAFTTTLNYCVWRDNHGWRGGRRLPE

SMILES	AC50	outcome
Nc1ccc2ccccc2c1	6.61 µM (active)	–
O=P(OCC(Br)CBr)(OCC(Br)CBr)OCC(Br)CBr (stereo not given)	1.25 µM (active) and 139 nM (active)	–
CCCCC(CC)COP(=O)(Oc1ccccc1)Oc1ccccc1 (stereo not given)	10.9 µM (active)	–
O=P(Oc1ccccc1)(Oc1ccccc1)Oc1ccccc1	2.61 µM (active)	–
CCOP(=S)(Oc1ccc([N+](=O)[O-])cc1)c1ccccc1 (stereo not given)	–	inactive
CO/N=C(/C(=O)OC)c1ccccc1COc1ccccc1C	2.76 µM (active)	–
CCOP(=S)(OCC)SCS(=O)(=O)CC	25 µM (active)	–
CC(C)(C)c1ccccc1OP(=O)(Oc1ccccc1)Oc1ccccc1	1.16 µM (active)	–
Oc1ccc(I)cc1	–	inactive
Cc1ccc2c(c1N)C(=O)c1ccccc1C2=O	13.9 µM (active)	–
Cc1cc(C)c(C(=O)P(=O)(c2ccccc2)c2ccccc2)c(C)c1	3.55 µM (active)	–
CC(C)(C)c1ccc(O)cc1	–	inactive
N#Cc1c(-c2ccc(Cl)cc2)[nH]c(C(F)(F)F)c1Br	0.122 µM (active)	–
CCC(C)(C)c1ccc(O)cc1	–	inactive
CCOP(=S)(NC(C)C)Oc1ccccc1C(=O)OC(C)C (stereo not given)	9.3 µM (active)	–
c1ccc(OP(Oc2ccccc2)Oc2ccccc2)cc1	17.6 µM (active)	–
CCCCOCCOP(=O)(OCCOCCCC)OCCOCCCC	7.98 µM (active) and 6.27 µM (active)	–
C=CC(=O)OCC(CC)(COC(=O)C=C)COC(=O)C=C	17.2 µM (active)	–
CCOP(=S)(OCC)SCn1nnc2ccccc2c1=O	11.2 µM (active)	–
